Measured values from PubChem BioAssay AID493231 (Broad Institute, 2011).
Measured potencies and affinities stand elsewhere. Unmarked numbers belong to inactive results. The rule behind the calls is not given here.

What follows are molecules tested against Acyl-homoserine lactone acylase PvdQ (Pseudomonas aeruginosa (strain ATCC 15692 / DSM 22644 / CIP 104116 / JCM 14847 / LMG 12228 / 1C / PRS 101 / PAO1)) (UniProt Q9I194) (assay: PvdQ acylase enzyme activity blockers – biochemical, fluorescence, plate reader and imaging, cherry-picks, dose response (AID 493231;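 note: 0% = neutral control wells and -100% = reference inhibitor wells; more negative values mean stronger inhibition of the acylase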)). Conditions: purified PvdQ acylase, fluorogenic substrate; series mostly up to 10 µM; activity change, negative = inhibition: at the top concentration.
Chain of Acyl-homoserine lactone acylase PvdQ (Pseudomonas aeruginosa (strain ATCC 15692 / DSM 22644 / CIP 104116 / JCM 14847 / LMG 12228 / 1C / PRS 101 / PAO1)) (Q9I194 whole entry, looked up): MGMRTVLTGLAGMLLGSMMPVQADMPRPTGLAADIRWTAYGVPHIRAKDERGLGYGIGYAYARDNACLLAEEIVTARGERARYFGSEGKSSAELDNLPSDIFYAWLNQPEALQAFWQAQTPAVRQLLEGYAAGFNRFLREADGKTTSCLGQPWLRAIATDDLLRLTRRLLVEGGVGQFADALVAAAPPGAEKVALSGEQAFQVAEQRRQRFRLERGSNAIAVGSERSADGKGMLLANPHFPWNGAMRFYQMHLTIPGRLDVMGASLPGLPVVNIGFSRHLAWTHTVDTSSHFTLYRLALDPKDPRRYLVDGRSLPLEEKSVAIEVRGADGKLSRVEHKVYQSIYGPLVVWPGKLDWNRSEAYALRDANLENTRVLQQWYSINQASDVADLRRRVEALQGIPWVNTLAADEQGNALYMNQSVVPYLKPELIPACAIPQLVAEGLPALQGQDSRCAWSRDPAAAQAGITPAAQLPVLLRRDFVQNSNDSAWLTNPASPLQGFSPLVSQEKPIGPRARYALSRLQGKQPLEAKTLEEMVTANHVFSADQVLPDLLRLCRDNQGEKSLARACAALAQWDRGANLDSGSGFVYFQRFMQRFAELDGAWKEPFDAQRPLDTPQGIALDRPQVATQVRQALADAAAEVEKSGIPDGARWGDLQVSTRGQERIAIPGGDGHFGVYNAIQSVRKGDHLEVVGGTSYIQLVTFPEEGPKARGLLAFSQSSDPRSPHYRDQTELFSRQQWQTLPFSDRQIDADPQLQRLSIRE

SMILES | activity change, negative = inhibition
Cc1ccc(CCNC(=O)CCS(=O)(=O)c2ccc(Br)cc2)cc1 | -5.93 unspecified
COC(=O)C(C(=O)OC)c1ncccc1[N+](=O)[O-] | 7.66 unspecified
Cc1nc(N2CCNCC2)c2c3c(sc2n1)CCCC3 | -1.68 unspecified
COCC(=O)N1CCC(Oc2ccc(C(=O)NCCc3ccncc3)cc2)CC1 | -8 unspecified
CN(C(=O)CCn1c(=S)oc2ccccc21)c1ccc(F)cc1 | 9.4 unspecified
COc1cccc(Nc2nc(Nc3ccc(Cl)c(C(=O)O)c3)nc(C)c2[N+](=O)[O-])c1 | -0.579 unspecified
Cc1cc(=O)n2nc(N3CCCC(C(=O)N4CCOCC4)C3)sc2n1 (stereo unspecified) | -2.15 unspecified
CCCN(c1nc(C)cc(OC)n1)S(=O)(=O)c1ccccc1 | 10.6 unspecified
COc1ccc(OCCSc2nc3ccccc3n2CCC(=O)O)cc1 | 8.07 unspecified
Cc1cc(/C=C2\Cc3ccccc3C2=O)c(C)n1-c1ccccc1 | 2 unspecified
COc1ccc(-c2onc3ccc(Br)cc23)cc1 | 7.1 unspecified
Cc1ccsc1C(=O)NCCC(c1ccccc1)c1ccccc1 | 5.69 unspecified
Cc1cccc(NCc2ccccc2O)n1 | 10.3 unspecified
CC(=O)c1c(C)[nH]c(C(=O)COC(=O)c2cccs2)c1C | -0.196 unspecified
Cn1cccc1Cc1nnc(SCC(=O)N2CCN(c3ccccc3)CC2)n1-c1ccc(F)cc1 | 12.8 unspecified
Cc1cc(C)n2c(SCC(=O)Nc3ccc(F)cc3)nnc2n1 | 4.45 unspecified
C=CCNC(=S)NNC(=O)C(CC(C)C)CC(C)O (stereo unspecified) | 3.85 unspecified
Cc1ccc(OCCn2cc(/C(N)=N/O)c3ccccc32)cc1C | 27 unspecified

SMILES | activity change, negative = inhibition
c1ccc(CCc2ccccn2)cc1 | 1.66 unspecified
CCN(c1ccccc1)S(=O)(=O)c1cc(C(=O)Nc2ccccc2Cl)ccc1F | 2.14 unspecified
COC(=O)CNC(c1ccccc1)c1cc(C)ccc1NS(=O)(=O)c1ccc(C)cc1 (stereo unspecified) | -4.14 unspecified
COCCCNC(=O)c1cc(S(=O)(=O)NCCCN2CCCC2=O)ccc1Cl | -7.4 unspecified
CC(=O)Nc1nc(-c2ccc(Cl)cc2)ns1 | 4.38 unspecified
CN(CC1CCCN(CCc2ccc(F)cc2)C1)C(=O)CCC(F)(F)F (stereo unspecified) | -4.76 unspecified
Cc1ccc(N(c2ncnc(N)c2[N+](=O)[O-])C2CCCCC2)cc1 | 9 unspecified
CN1C(=O)/C(=C/c2ccc(O)c([N+](=O)[O-])c2)N(C)C1=S | 2.91 unspecified
Cn1c(=O)c2c(ncn2CC(=O)OCC(=O)NCc2ccc(Cl)cc2)n(C)c1=O | 12.1 unspecified
COc1ccc(C2NCCc3c2[nH]c2ccccc32)cc1COc1ccc(F)cc1 (stereo unspecified) | -8.73 unspecified
CCOC(=O)/C(C#N)=C/c1c(N2CCCCCC2)nc2ccccn2c1=O | -0.405 unspecified
COc1ccc(C(=O)N/N=C/c2ccc(OC)c(CN3CCCc4ccccc43)c2)cc1 | 4.56 unspecified
CCOC(=O)CSc1nnc(-c2ccc(S(=O)(=O)N3CCC(C)CC3)cc2)o1 | 8.29 unspecified
CC(=O)N/N=C/c1c(C)[nH]n(-c2ccccc2)c1=O | -7.85 unspecified
Cc1cc(C(=O)Nc2ccc(F)c(Cl)c2)on1 | -12.7 unspecified
CN=C1S/C(=C\c2ccc(SC)cc2)C(=O)N1C | -0.467 unspecified
C/C(CCC1CC(C)OC1=O)=N/Nc1nc(-c2ccccc2)cs1 (stereo unspecified) | 9.21 unspecified
O=C(OCc1nc2ccccc2s1)c1ccc([N+](=O)[O-])o1 | 7.21 unspecified
